SUMO Mot1 rescue = inhibitors of SUMOylation pathway: yeast Mot1-301 growth rescue; S. cerevisiae Mot1-301 growth rescue, ATP luminescence, 38.5C; percent above DMSO median, 100 means doubled; AID 2716; 1% of 320,000 active; growth rescue, % at 18.8 µM;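 active = every valid replicate shows activation above 250% relative to neutral control wells; inactive = the rest, any valid replicate at or below 250%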;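 note: OY570 slx delta 5 strain wells were the positive control but not used for scaling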
aDG glyco up = alpha-DG glycosylation activation; Pro5-aDG cells, alpha-DG glycosylation AlphaScreen (IIH6); 0% Pro5, 100% B10-LARGE cell signal; activation, % at 10 µM; 0.22% of 360,000 active;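 active = activation of at least 8% versus controls, or a plate z-score of at least 8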;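 note: Pro5 are CHO cells carrying HIG-tagged alpha-DG that lacks glycosylation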
CR mimetic SO = yeast age-related superoxide inhibition as caloric restriction mimetic. AID 2690. S. cerevisiae aged cells, superoxide DHE fluorescence; stronger effect = lower value. 0.18% of 330,000 active. superoxide response (% of plate mean), % at 10 µM;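 active = superoxide response under a set limit, about three screen SD below normal, cut at about 65% in these data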;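 note: yeast aged for seven days with compound at 30 °C before DHE staining; 100% = average MFI of all compound-treated wells on the plate with controls excluded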
FAS-TE inh = blocks the thioesterase domain of human fatty acid synthase; P49327; inhibition, % at 15 µM; 0.67% of 360,000 active; recombinant FAS-TE, OMFH fluorogenic substrate, fluorescence endpoint; AID 602261;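 active = compounds whose normalised, plate-corrected inhibition of enzyme fluorescence in the single-dose primary screen is 50% or more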;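 note: 0% = DMSO with enzyme and 100% = substrate without enzyme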
MPTP block = permeability transition pore inhibition | isolated mouse mitochondria, Ca2+ swelling absorbance, 30 min | inhibition, % at 10 µM | 1.4% of 360,000 active | AID 602449;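 active = inhibition of 50% or more, scaled per plate between neutral and stimulator controls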;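 note: 0% = DMSO wells given calcium and 100% = 1 mM EGTA wells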
Cardio protect = myocardial damage modulation in H9c2 cells. protection from H2O2 cell death, % at 20 µM. H9c2 cardiomyocytes, H2O2 injury protection, ATPLite, 2 h. 0.63% of 360,000 active;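 active = compounds giving at least 50% protection of heart cells from peroxide-induced death in the single-dose screen, raw or plate-pattern-corrected value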;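 note: 0% = DMSO wells with peroxide and 100% = DMSO wells without peroxide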
Yeast Mot1 SUMO = inhibits SUMO pathway, affecting Mot1-301 yeast growth; shares compounds with SUMO Mot1 rescue; S. cerevisiae Mot1-301 galactose growth, ATP luminescence, 24 h; -100 = growth of slx-deleted rescue strain; growth activity, percent, % at 42 µM; 2,300 tested, under 10 active; AID 493004;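 active = Signal drops as the depositor expects, and the fitted half-maximal dose is no more than ten times the top valid tested dose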;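 note: more negative values mean stronger growth rescue toward the control strain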
The depositor's hits bear a star; nt = no result given; + = active, no number; ! = not confirmed by another sample; [ ] = dose if it differs, or a comment. Compounds with a hit are over-represented: about 3.8% of the library has one in this group of screens.

SMILES | SUMO Mot1 rescue | aDG glyco up | CR mimetic SO | FAS-TE inh | MPTP block | Cardio protect | Yeast Mot1 SUMO
CCOC(=O)/C(=C/C=C1\Sc2cc(C)c(C)cc2N1CC)C(C)=O | nt | 2 | nt | -141 | -3 | -4 | nt
CCN(CC)C(=N)/C(C#N)=N/Nc1ccc(C)cc1 | 30 | 0 | 111 | -5 | 0 | -2 | nt
COc1cc(SC)ccc1C(=O)Nc1cc(C)c(OCC(=O)N2CCOCC2)c(C)c1 | 562* | 2 | 124 | 3 | 0 | 8 | 0
Cc1nc(CSc2nnc3scc(-c4ccccc4)n23)cs1 | + | 0 | 99 | -10 | 0 | 8 | 1
COc1ccc(NC(=O)C[C@@H]2C(=O)N(Cc3ccccc3)CC2(C)C)cc1 | nt | 0 | nt | -5 | 0 | 2 | nt
C=CCn1c(-c2ccc(OC)cc2)nc2ccccc21 | 396* | 0 | 105 | -2 | 1 | -26 | 0
COc1ccc(OCC(=O)Nc2ccc3c(c2)OCO3)cc1 | 5 | 0 | 110 | -1 | 0 | -6 | nt
O=C(Nc1ccc(OC(F)(F)F)cc1)NC1CCC(Oc2ccc(C(=O)O)cc2)CC1 (stereo not given) | 5 | 0 | 106 | -7 | 2 | -2 | nt
COc1ccc(Cl)cc1C(=O)NCCc1ccc(S(=O)(=O)NC(=O)NC2CCCCC2)cc1 | 390*! | 0 | 102 | -6 | -2 | -6 | 0
CC1(C(=O)Nc2cccc(-n3cnnn3)c2)Cc2ccccc2C(=O)O1 (stereo not given) | 408* | 0 | 119 | -4 | 0 | 0 | 0
CC1([N+](=O)[O-])COC2(CCCCC2)OC1 | nt | 0 | nt | -3 | -1 | 4 | nt
COc1ccc(N(CC(=O)NCc2ccc(C)cc2)S(=O)(=O)c2c(C)nn(C)c2C)cc1 | 585* | 0 | 98 | -7 | 1 | 4 | 0
COC(=O)c1ccc(SCC(=O)N2CCC(C)CC2)c([N+](=O)[O-])c1 | 836* | 0 | 103 | 27 | 0 | 0 | 0
Cc1nn(C)cc1S(=O)(=O)Nc1ccccc1Br | 6 | 0 | 101 | -4 | 0 | 6 | nt
CCN(CC)CCNC(=O)CCn1c(=S)[nH]c2cc3c(cc2c1=O)OCO3 | + | 0 | 98 | -10 | 2 | 2 | 0
Cc1nn(C)c(C)c1S(=O)(=O)N(CC(=O)NC1CCCCCC1)c1ccc(C(C)C)cc1 | -2 | 0 | 105 | -6 | -1 | 24 | nt
CCOC(=O)N1CCN(C(=O)c2cnn3c(C(F)F)cc(-c4ccc(C)cc4)nc23)CC1 | 31 | 0 | 90 | 7 | -4 | 14 | nt
Cc1ccc(NC(=O)COC(=O)CC2SC(N3CCCC3)=NC2=O)cc1 (stereo not given) | 21 | 0 | 118 | -6 | 1 | 4 | nt
CNC(=S)Nc1ccc([N+](=O)[O-])cc1C | 48 | 0 | 89 | -2 | -2 | -3 | nt
N#Cc1cccnc1N1CCN(C(=O)c2cccc3c2C(=O)c2ccc(Cl)cc2S3(=O)=O)CC1 | -2 | 0 | 100 | 26 | 1 | 17 | nt
Cc1cc(/C=C2/C(=N)N3C(=NC2=O)SN=C3S(C)(=O)=O)c(C)n1-c1ccc(F)cc1 | 158 | 0 | 108 | 3 | 20 | -8 | nt
COc1ccc(-c2nc(C#N)c(N3CCCCC3)o2)cc1 | 9 | 0 | 117 | 14 | 2 | -5 | nt
COCCCNCC(O)COc1cccc2[nH]c(C)cc12 (stereo not given) | 773* | 0 | 101 | -4 | -2 | 4 | 0
CC(Cc1ccc(O)c(O)c1)C(C)Cc1ccc(O)c(O)c1 (stereo not given) | 553* | nt | 120 | nt | nt | nt | 0
O=C1c2ccccc2C(=O)N1CCSc1ccccc1 | + | 0 | 102 | 10 | 0 | -4 | 0
SMILES | SUMO Mot1 rescue | aDG glyco up | CR mimetic SO | FAS-TE inh | MPTP block | Cardio protect | Yeast Mot1 SUMO
CCOc1ccc2nc(CN3CCN(Cc4ccccc4OCC)C(CCO)C3)ccc2c1 (stereo not given) | 511* | 0 | 93 | 0 | -1 | -2 | 0
COCCN1C=C(C(=O)OC)C(c2cc3c(cc2Br)OCO3)C(C(=O)OC)=C1 | 557* | nt | 89 | nt | nt | nt | 0
O=C(c1ccc2nc(Cc3ccccc3F)oc2c1)N1CC[C@H](O)C1 | 3 | 0 | 116 | -3 | -2 | 6 | nt
COCCN(CC(=O)Nc1cccc(C)c1C)C(=O)C1(c2ccc(Cl)cc2)CCC1 | -13 | 0 | 84 | 12 | -3 | 0 | nt
O=C(/C=C/c1ccc(-c2ccccc2[N+](=O)[O-])o1)c1ccc(Br)cc1 | 2 | 0 | 111 | 22 | 0 | -8 | nt
Cc1ccc(S(=O)(=O)N[C@@H](Cc2ccccc2)C(=O)CCl)cc1 | 608* | 0 | 100 | 36 | 1 | -15 | -2
CCOC(=O)[C@]12CCC=C1N(Cc1ccccc1)C(=O)[C@H](CC(=O)NCC13CC4CC(CC(C4)C1)C3)C2 | nt | 0 | nt | 14 | -2 | nt | nt
Cc1ccc(C(=O)/C=C/c2ccc(-c3ccccc3[N+](=O)[O-])o2)cc1 | 491* | 0 | 100 | 7 | 1 | -14 | -1
COCCN(CCOC)C(=O)c1ccc(NS(=O)(=O)c2ccc3[nH]c(=O)[nH]c3c2)cc1 | 19 | 0 | 99 | -4 | 0 | 1 | nt
COc1ccccc1Nc1nn2c(=O)c3ccc(C(=O)N4CCCC(C)C4)cc3nc2s1 (stereo not given) | 324 | 0 | 107 | 35 | 3 | 41 | nt
C(=N\N1CCOCC1)/c1nc(-c2ccccc2)n2ccccc12 | 3 | 0 | 94 | -3 | 2 | 12 | nt
C/C(=N\N1CCN(Cc2ccccc2Cl)CC1)c1ccc([N+](=O)[O-])cc1 | 832* | 0 | 97 | 48 | 19 | 2 | 1
C[C@@H]1CN([C@@H](C)CO)C(=O)CCCn2nncc2CO[C@H]1CN(C)C(=O)C1CC1 | nt | 0 | nt | -4 | 0 | 8 | nt
Cn1c(-c2sc3cc(C(F)(F)F)cnc3c2-c2cccs2)n[nH]c1=S | + | 0 | 108 | 0 | -1 | 1 | 0
O=C1c2ccccc2S(=O)(=O)c2cc(N3CCc4ccccc4C3)ccc21 | -15 | nt | 100 | nt | nt | nt | nt
CCCOc1ccccc1C1NC(=O)NC(C)=C1C(=O)OCCOCC (stereo not given) | 565* | 0 | 100 | -6 | -4 | -1 | 1
CCOC(=O)c1c(C)[nH]c2c1cc(O)c1ccccc12 | 769* | 3 | 114 | 4 | 1 | 11 | -1
COc1ccc(CCNC(=O)CC2C(=O)NCCN2CC(C)(C)C)cc1 (stereo not given) | 770* | 0 | 95 | -6 | 0 | 2 | 0
COc1cccc(/C=C/C(=O)OCC(=O)Nc2ccc(Cl)cn2)c1 | 760* | 0 | 120 | -4 | 2 | 1 | 0
